Measured values reported in PubChem BioAssay (NCI).
The panel holds about 83,000 compounds, 20% with a hit somewhere; the sample as a whole holds those more often.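 Each cell line was grown in a 96-well plate and treated with one concentration of compound for 48 hours. Values below 10 were considered active.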 Unmarked numbers belong to inactive results. Activity calls are given as the source filed them.

What was measured:
Assay in all cases: NCI-60 one-dose screen, 48 h (100 = growth as untreated, 0 = no growth, -100 = all killed)
Settings in all cases: 10 µM unless noted
SR leukemia = test system: SR leukemia
RPMI-8226 leukemia = test system: RPMI-8226 leukemia
OVCAR-8 ovarian = test system: OVCAR-8 ovarian
OVCAR-5 ovarian = test system: OVCAR-5 ovarian
OVCAR-4 ovarian = test system: OVCAR-4 ovarian
SK-OV-3 ovarian = test system: SK-OV-3 ovarian
IGROV1 ovarian = test system: IGROV1 ovarian
OVCAR-3 ovarian = test system: OVCAR-3 ovarian
HS 578T breast = test system: HS 578T breast
NCI/ADR-RES ovarian = test system: NCI/ADR-RES ovarian

Row | Compound | growth (SR leukemia) | growth (RPMI-8226 leukemia) | growth (OVCAR-8 ovarian) | growth (OVCAR-5 ovarian) | growth (OVCAR-4 ovarian) | growth (SK-OV-3 ovarian) | growth (IGROV1 ovarian) | growth (OVCAR-3 ovarian) | growth (HS 578T breast) | growth (NCI/ADR-RES ovarian)
1 | Cc1cccc(/C=C2\CN(C(=O)OC(C)(C)C)C/C(=C\c3cccc(C)c3)C2=O)c1 | 6.54% (active) | -7.31% (active) | 85.4% | 109% | 89.2% | 93.3% | 90.4% | 97.5% | 96.7% | 88%
2 | COc1ccc(/C=C/C(=O)c2ccc(Nc3ccnc4cc(Cl)ccc34)cc2)cc1 | -72.4% (active) | -32% (active) | 97.9% | 89.2% | 96.6% | 111% | 93.7% | 118% | 106% | 83.6%
3 | C#CCNC(=O)[C@H](CC)[C@H]1CC[C@H](C)[C@H]([C@@H](C)[C@H](O)[C@H](C)C(=O)[C@H](CC)C2O[C@]3(C=CC(=O)[C@]4(CC[C@@](C)([C@H]5CC[C@](O)(CC)[C@H](C)O5)O4)O3)[C@H](C)C[C@@H]2C)O1 (stereo not given in full) | 13.5% | 25.3% | 66.8% | 68.7% | 13.9% | 68.2% | 48.5% | -23.5% (active) | 35% | 14.7%
4 | C=C1C(=O)O[C@H]2[C@H]1CC/C(Cn1cc(-c3ccccc3)nn1)=C\CC[C@@]1(C)O[C@@H]21 | 3.11% (active) | -20.5% (active) | 5.7% (active) | -2.95% (active) | 35.9% | 107% | 6.52% (active) | -84.3% (active) | 81.1% | 43.6%
5 | COc1ccc(/C=C/C(=O)c2cc3c(N)c(C(=O)Nc4cccc5ccccc45)sc3nc2C)cc1 | 44.1% | 33.4% | 81% | 103% | 88.7% | 87.7% | 70.4% | 22% | 47.6% | 58.8%
6 | O=C(N(c1ccccc1)c1ccccc1)n1cc(I)c2nc(Cl)nc(Cl)c21 | 18.9% | 0.0387% (active) | 22.6% | 63.7% | 68.4% | 60.9% | 61.8% | 25.8% | 39.1% | 42.4%
7 | NS(=O)(=O)c1ccc(N=Nc2c(O)n(Cc3ccccc3)c3ccc(Cl)cc23)cc1 | 60.2% | 90.7% | 65.1% | 86.8% | 28.7% | 74.3% | 84% | 89.4% | 44.8% | 82.5%
8 | CC1CCN(S(=O)(=O)c2ccc(S(=O)(=O)N3CCCC(c4nc5c(nnn5Cc5cccc(Cl)c5)c(=O)[nH]4)C3)cc2)CC1 (stereo not given) | 10.5% | 19.9% | 61.5% | 97.1% | 64.5% | 72.9% | 60% | 34.3% | 33.1% | 88.6%
9 | CCOC(=O)c1nn(-c2ccc(S(N)(=O)=O)cc2)c2nc(C)cc(=O)n12 | 104% | 103% | 105% | 117% | 102% | 105% | 98.7% | 110% | 103% | 103%
10 | NC(=O)CSc1oc(-c2ccccc2)nc1S(=O)(=O)c1ccc(Br)cc1 | 79.3% | 81.1% | 49.4% | 109% | 45.4% | 88.3% | 93% | 62.5% | 56.1% | 86.4%
11 | Clc1cc(Cl)c(Cl)c(-c2nnc(SCc3ccncc3Br)o2)c1 | -26.8% (active) | 72.9% | 120% | 80.1% | 90.6% | 101% | 72.9% | 89% | 90.4% | 89.6%
12 | C[C@@H](CO)[C@@H]1CCC=C2CC[C@]3(C)[C@H](CC[C@@H]4[C@@]5(C)CCCNC(C)(C)[C@@H]5CC[C@]43C)[C@H]21 | -29.9% (active) | -19.8% (active) | 67.2% | 82.9% | 48.8% | 107% | 71.3% | 69.8% | 69.8% | 80.9%
13 | COc1cc2c(cc1OCCCN1CCN(CCCOc3cc4c(cc3OC)C(=O)N3CCC[C@H]3C=N4)CC1)C=CC(C)(C)O2 | -58.3% (active) | -8.49% (active) | -56.7% (active) | -80.7% (active) | -71.2% (active) | -83.9% (active) | -89.1% (active) | -75.6% (active) | -77.9% (active) | 32.6%
14 | O=S(=O)(NCCCNc1nccc(-c2c(-c3ccc(F)c(O)c3)nc3sccn23)n1)c1ccccc1 | 33.9% | 40.3% | 54.2% | 113% | 75.6% | 78% | 65% | 66% | 72.8% | 100%
15 | CCSc1oc(-c2ccccc2)nc1[P+](c1ccccc1)(c1ccccc1)c1ccccc1 | 1.17% (active) | -18.9% (active) | 7.86% (active) | 27.6% | 13.1% | -16.1% (active) | 5.02% (active) | 3.17% (active) | 18.4% | 67.4%
16 | O=C(c1nn(-c2ccccc2)c2c1CC(NCc1ccc(F)cc1)CC2)N1CCCCC1 (stereo not given) | 94.6% | 110% | 97% | 103% | 99.2% | 103% | 97.7% | 104% | 107% | 93.9%
17 | N#CSCC1CC(O)(c2ccccc2)CC(c2ccc(F)cc2)O1 (stereo not given) | -29.6% (active) | -22.4% (active) | 10.3% | 85.6% | 26.1% | 52.7% | 51.1% | -79.3% (active) | -22.7% (active) | -3.67% (active)
18 | CCN(CC)S(=O)(=O)c1ccc(S(=O)(=O)N2CCC[C@@H](C(=O)N3CCN(c4nc(C(C)C)no4)CC3)C2)cc1 | 31.6% | 54.8% | 61.3% | 102% | 30.8% | 87.3% | 86.2% | 75.6% | 82.8% | 58.9%
19 | CCCC/C(CC)=N\NS(=O)(=O)c1ccc([N+](=O)[O-])cc1 | 97.5% | 101% | 100% | 94.6% | 100% | 95.9% | 105% | 107% | 103% | 104%
20 | COC(=O)Nc1nc2ccc(S(=O)c3ccccc3)cc2[nH]1 (stereo not given) | 23.4% | 75.6% | 80.3% | 92.8% | 84.4% | 81.1% | 67.8% | 57.9% | 62% | 53.3%
21 | CCNCCNc1cc(C2CCCCC2)c(C#N)c2nc3ccccc3n12 | -10.4% (active) | -13.9% (active) | 26.2% | 18.2% | 28.3% | 28.2% | 7.32% (active) | -67.9% (active) | -5.65% (active) | 35.5%
22 | C=C(C)[C@@H]1CC[C@]2(CO)CC[C@]3(C)[C@H](CC[C@@H]4[C@@]5(C)CC[C@H](NCO)C(C)(C)[C@@H]5CC[C@]43C)[C@@H]12 | -29.5% (active) | -42% (active) | -43.8% (active) | -91.2% (active) | -93.7% (active) | -87.5% (active) | -94.1% (active) | -81.9% (active) | -58.3% (active) | -53.6% (active)
23 | CCOC(=O)c1c2c(n3cccc(F)c13)C(=O)c1ncccc1C2=O | 20.5% | 37.5% | 19.3% | 44.3% | 24.4% | -4.82% (active) | 34.4% | -11.1% (active) | 31.5% | 18.7%
24 | C#CCOC(=O)/C=C/c1cn(-c2ccccc2)nc1-c1ccc(OC)cc1 | 83.2% | 105% | 78.5% | 91% | 90.7% | 89.3% | 74% | 103% | 76.9% | 98.4%
25 | Cc1cccc(/C=C/c2c(C(=O)/C=C/c3ccccc3)c(C)nc3ccccc23)c1 | 11.8% | -11.6% (active) | -13.7% (active) | -37.9% (active) | 2.06% (active) | 33.7% | -27.6% (active) | -50.6% (active) | 18.9% | -8.03% (active)
26 | Cn1cc(-c2csc(-c3cn(C(=O)OC(C)(C)C)c4ccc(Br)cc34)n2)c2ccnc(Cl)c21 | 39.2% | 79.4% | 59.8% | 105% | 65.3% | 82.8% | 89.1% | 97.3% | 2.06% (active) | 71.8%
